Screening data deposited in PubChem BioAssay by National Center for Advancing Translational Sciences (NCATS).
In the library only some 3.7% were active in any assay of this set; here they are far more common.
S2 tox = cell viability loss in ATXN counter-screen. S2 cells (HEK-293 line with an ATXN2-luciferase reporter) viability, CellTiter-Fluor protease fluorescence, 24 h. Potency, µM (top dose mostly 56.7 µM), most hits filed as cytotoxic. 400,000 compounds, 0.49% hits; also: nearly all actives have a fitted effect of over 40% in size
ATXN2 expr inh = reduces ATXN2 reporter expression in HEK-293 cells | 360,000 compounds, 0.72% hits | HEK-293 ATXN2-luciferase reporter, luminescence, 24 h | Potency, µM (top dose mostly 57 µM), without a hit: at the top dose activity change, negative = inhibition, actives largely listed as inhibitors | AID 1745845; also: % is scaled to controls: 0 for no effect and ±100 for the full control effect; nearly all actives have a fitted effect of over 55% in size
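qHTS (up to 57 uM final) was run with 24 h compound exposure of reporter cells at 37 °C. Each well was multiplexed: SteadyGlo luminescence measured ATXN2-luciferase expression after a fluorogenic Gly-Phe-AFC viability readout (25 uM final).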
GLP-1R inv ag = inverse agonists of human GLP-1 receptor | 410,000 compounds, 1.6% hits | Potency, µM (series often up to 38.3 µM), without a hit: top-dose activity change, negative = inhibition, most hits filed as inhibitors | HEK293 GLP-1R CRE-luciferase, luminescence, 24 h; GLP-1R form is constitutively active | AID 624417; also: % is scaled to controls: 0 for no effect and ±100 for the full control effect; nearly all actives have a fitted effect of over 55% in size
Target sequence (P43220 whole entry, looked up): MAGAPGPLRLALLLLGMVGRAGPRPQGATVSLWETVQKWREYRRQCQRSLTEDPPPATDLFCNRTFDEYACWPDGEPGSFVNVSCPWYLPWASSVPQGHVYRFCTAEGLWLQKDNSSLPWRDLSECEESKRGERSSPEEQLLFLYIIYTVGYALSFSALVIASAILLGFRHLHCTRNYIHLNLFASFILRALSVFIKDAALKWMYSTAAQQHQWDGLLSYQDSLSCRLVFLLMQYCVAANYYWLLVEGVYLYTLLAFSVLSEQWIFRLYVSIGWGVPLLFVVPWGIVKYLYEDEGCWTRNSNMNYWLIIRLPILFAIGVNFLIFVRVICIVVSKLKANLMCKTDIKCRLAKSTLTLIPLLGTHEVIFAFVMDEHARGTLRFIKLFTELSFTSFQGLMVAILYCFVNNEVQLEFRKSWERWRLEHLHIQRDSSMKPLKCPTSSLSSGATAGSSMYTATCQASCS
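Stable HEK293 clone (constitutively active GLP-1R + cAMP-response luciferase); 200 cells/uL plated, 12 h pre-culture, compound 24 hr, 37 deg C/5% CO2; detection reagent 12 min RT; luminescence.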
HepG2 tox = kills HepG2 cells in TGF-b inhibitor counter-screen; HepG2 CAGA-GFP viability, ATP luminescence, 18 h; Potency, µM (titrated, usually from 46.1 µM), for inactives: at the top dose activity change, negative = cytotoxicity, usual class: cytotoxic; 410,000 compounds, 0.76% hits
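CellTiter-Glo luminescence gave cytotoxicity after 18 hours at 37 degrees C. The cells were HepG2 CAGA-GFP in 1% FBS DMEM, stimulated with 500 pg/mL TGF-beta after compound addition. %Activity was normalised to no-cell wells (complete cell-killing) and DMSO (no toxicity), and curves were fitted and classified.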
GLP-1R agonist = GLP-1 receptor (human) agonism; HEK293 GLP-1R CRE-luciferase, luminescence, 4-6 h; cells express a hypersensitive GLP-1R form; Potency, µM (highest dose often 45.6 µM), for inactives: at the highest dose activation, hits mostly activators; 380,000 compounds, 0.007% hits; also: % of control where 0% means no effect
TGFb inhibitor = inhibitors of TGF-b signaling. HepG2 CAGA-GFP TGF-b/SMAD3 reporter, GFP fluorescence, 18 h; TGF-beta stimulated, 500 pg/mL final. Potency, µM (series often up to 46.1 µM), without a hit: at the highest dose activity, negative = inhibition, usual class: inhibitors. 410,000 compounds, 1.2% hits. AID 588855; also: % is scaled to controls: 0 for no effect and ±100 for the full control effect; nearly all actives have a fitted effect of over 65% in size
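Smad-responsive CAGA-GFP expression was quantified in HEPG2 cells exposed to compounds and 500 pg/mL final TGF-beta for 18 h at 37 degrees C; unstimulated wells defined full inhibition.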
* = called active by the depositor; i = inactive; ? = inconclusive; nt = no result shown; ! = a repeat was not active. Calls follow the shape of the dose curve; as a rule, active = well fitted curve in the direction sought with a large enough effect; inconclusive = small, poorly fitted or top-dose-only effect, or another doubt; inactive = no such curve, though single readings can be large; an effect the other way counts as inactive or inconclusive. Potency is read from the fitted curve at half-maximal effect.

SMILES | S2 tox | ATXN2 expr inh | GLP-1R inv ag | HepG2 tox | GLP-1R agonist | TGFb inhibitor
CCCCCS(=O)(=O)c1oc(-c2cccs2)nc1S(=O)(=O)c1ccc(C)cc1 | nt | nt | 5% | -104% | nt | 7.9µM*
O=c1c(Cc2ccc(Cl)cc2)c(O)ccn1Cc1cccc(Cl)c1 | i | 1% | ? | 14% | -17% | -4%
CCN1CCc2c(C#N)c(N3CCCCC3)nc(NCc3ccccc3)c2C1 | ? | -31% | ? | 13µM* | 8% | 22µM*
COc1ccc(-c2cc(C(=O)NCc3ccc(F)cc3)c3c(-c4ccc(F)cc4)[nH]nc3n2)cc1OC | i | -14% | 2% | -52% | nt | ?
O=C(Nc1ccc2ccccc2c1)C(C1CC1)n1c(=O)c(-c2cc3ccccc3[nH]2)nc2ccccc21 (stereo not drawn) | nt | nt | 5µM* | nt | nt | nt
COc1cc(CN2CCCC(n3cc(C(=O)N4CCCC4)nn3)C2)cc(OC)c1 (stereo not drawn) | i | nt | nt | nt | nt | nt
CCCOc1cc(C)c(S(=O)(=O)NC2CC(C)(C)NC(C)(C)C2)cc1C | i | 2% | ? | 11µM* | -4% | ?
Cc1ccc(OCc2ccc(-c3nc(C#N)c(NCc4ccccc4Cl)o3)o2)cc1 | 20µM* | ? | 7% | -62% | nt | ?
Cc1ccc(-n2nc3c(=O)n(CCCC(=O)NCc4cccc(Cl)c4)nc(C)c3c2C)cc1 | ? | nt | 11µM* | -27% | 9% | -41%
CCNC(=O)c1c(O)c2ccccc2[nH]c1=O | i | ? | 10µM* | -12% | 4% | -2%
CCSc1nc2ccccc2n1Cc1ccccc1F | i | -27% | ? | -20% | 6% | 7%
N#Cc1ccccc1N/C=C/C(=O)c1ccc(Cl)cc1 | i | -3% | 6.3µM* | -44% | 11% | -18%
CCN1CCN(CCCNC(=O)c2ccc3c(c2)sc2nc(-c4ccc(C)cc4)cn23)CC1 | nt | nt | ? | -99% | nt | -90%
Cc1cccc2nc(-c3ccccc3)nc(N3CCC(O)(c4ccc(Cl)cc4)CC3)c12 | i | -10% | 3.5µM* | -9% | -12% | ?
CC1(C)OC[C@@H]2O[C@@]3(C(=O)O)OC(C)(C)O[C@@H]3[C@@H]2O1 | nt | nt | nt | nt | 2% | nt
Cc1ccc2oc(C(=O)Nc3ccc(S(=O)(=O)N4CCCC(C)C4)cc3)cc(=O)c2c1 (stereo not drawn) | i | -2% | -7% | 2% | nt | -12%
O=C(C=Cc1cccc(Cl)c1)c1ccccc1 | i | 1% | ? | 18µM* | 8% | ?
CCn1c(=O)c2c(nc(C=Cc3ccc(OC)c(OC)c3)n2C)n(CC)c1=O | i | ? | nt | nt | nt | nt
CCOc1ccccc1N1CC(c2nc3ccccc3n2CCOc2ccc(OC)cc2)CC1=O (stereo not drawn) | 32µM* | ? | ? | 13µM* | nt | ?
Cc1ccc(-c2csc(N3CCC[C@@H]3C(=O)NCCn3c(-c4ccncc4)nc4ccccc43)n2)cc1 | ? | ? | 13µM* | -6% | -4% | -18%
CCNc1nc2c(c(=O)[nH]c(=O)n2C)n1CC(C)C | i | 7% | 18% | 1% | -2% | 14%
CCc1cc(-c2n[nH]c(C)c2-c2ccc3c(c2)OCCO3)c(O)cc1O | nt | 6.1µM* | nt | nt | nt | nt
CCOc1cc(/C=N/NC(N)=O)cc(Br)c1OCC(=O)Nc1cccc2ccccc12 | i | -17% | 16% | 11µM* | 5% | 17%
O=C(NCc1ccc2c(c1)OCO2)c1ccc(CSCc2ccccc2Cl)o1 | i | 26% | 10µM* | 29% | 3% | ?
Cn1c(NCC(O)c2ccccc2)nc2c1c(=O)n(Cc1ccc(Cl)c(Cl)c1)c(=O)n2C (stereo not drawn) | ? | ? | 3.2µM* | -95% | -40% | ?
SMILES | S2 tox | ATXN2 expr inh | GLP-1R inv ag | HepG2 tox | GLP-1R agonist | TGFb inhibitor
O=C(c1cccs1)N1CCN(C(=O)c2cccs2)C1=S | nt | ? | ? | -50% | -8% | 6.3µM*
COc1ccc(CN2[C@@H](CC(C)=O)c3ccc(/C=C/C(C)=O)cc3S2(=O)=O)cc1 | ? | ? | 10% | 11µM*! | -1% | ?
CCN1/C(=C\c2ccc3cc(C)ccc3[n+]2CC)Sc2cc(C)c(C)cc21 | ? | ? | -21% | -70% | -4% | 155%
COc1ccc(NC(=O)CCCS(=O)(=O)c2nc(-c3ccc(OC)c(OC)c3)cc(C(F)(F)F)n2)cc1OC | nt | nt | ? | -101% | nt | 2.5µM*
COc1ccccc1NC(=O)CSCc1cc(=O)c2cccc(Cl)c2[nH]1 | ? | -1% | 9% | 0% | nt | 0%
O=C(c1ccc(Cn2c(=O)[nH]c3ccccc3c2=O)cc1)N1CCN(c2ccc(Cl)cc2)CC1 | i | -32% | 11µM* | -40% | 2% | ?
CCSc1nc(-c2ccc(OC)cc2)cc(-c2ccccc2)c1C#N | i | -12% | -13% | 3% | -14% | ?
Cc1cc2c(C)cc(=O)[nH]c2cc1NC(=O)CCl | 11µM* | nt | ? | -66% | 0% | ?
CCOc1ccc2oc(=O)cc(CN3CCN(Cc4ccc(F)cc4)CC3)c2c1 | nt | nt | -6% | -6% | nt | -21%
O=C(NCc1ccccc1)c1cccc(COc2cccc(Cl)c2)c1 | i | 4% | 7.9µM* | -12% | -2% | 8%
NC(=S)N/N=C/c1ccccc1 | i | -4% | 11% | -17% | -2% | ?
CCc1nc2cc(C(=O)N(C)CC3CCCN(C)C3)cc(NC(=O)c3ccccc3OC)c2n1C (stereo not drawn) | i | nt | nt | nt | nt | nt
O=C1CCC2S/C(=C/Nc3ccc(C(F)(F)F)cc3)C(=O)N12 (stereo not drawn) | i | 2.8µM* | ? | -2% | 0% | -4%
COCCOC(=O)N1CCN(/[N+]([O-])=N/Oc2ccc([N+](=O)[O-])cc2[N+](=O)[O-])CC1 | nt | nt | nt | -98% | nt | ?
O=C(O)c1cc(N2CCCCC2)nc2ccccc12 | i | -6% | 1% | -18% | -2% | -12%
Cc1cccc(Nc2nc3c(S(=O)(=O)c4ccc(Br)cc4)nnn3c3ccsc23)c1C | nt | nt | 12% | -17% | nt | ?
